High-throughput results deposited in PubChem BioAssay by NMMLSC.
MEKK2wt PB1 HTS: raises or lowers MEK5 binding to wildtype human MEKK2 PB1 domain; Q9Y2U5; bead flow cytometry, Alexa488-MEK5 binding to MEKK2 WT; actives lie on both sides; binding response (% of control), % at 10 µM; 290,000 tested, 1.1% active; AID 1531; in the data active means binding response below about 67% or above about 130%
MEKK2mut PB1 HTS: signal of MEK5 binding to mutant human MEKK2 PB1 domain; 290,000 tested, 0.35% active; percent response, % at 10 µM; AID 1530; bead flow cytometry, Alexa488-MEK5 binding to MEKK2 mutant; in the data active means percent response above about 24%, passing the limit was not always enough
GRK2 inh: human GRK2 inhibition via aptamer displacement | P25098 | bead flow cytometry, FAM-aptamer displacement from GRK2 | inhibition of aptamer binding, % at 10 µM | 330,000 tested, 0.59% active;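 active means inhibition of aptamer binding above 40%, roughly 3 SD of noise, on plates passing a quality check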;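 further: median bead fluorescence of bound FAM aptamer so fluorescent compounds give negative values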
Target sequence (P25098 whole entry, looked up): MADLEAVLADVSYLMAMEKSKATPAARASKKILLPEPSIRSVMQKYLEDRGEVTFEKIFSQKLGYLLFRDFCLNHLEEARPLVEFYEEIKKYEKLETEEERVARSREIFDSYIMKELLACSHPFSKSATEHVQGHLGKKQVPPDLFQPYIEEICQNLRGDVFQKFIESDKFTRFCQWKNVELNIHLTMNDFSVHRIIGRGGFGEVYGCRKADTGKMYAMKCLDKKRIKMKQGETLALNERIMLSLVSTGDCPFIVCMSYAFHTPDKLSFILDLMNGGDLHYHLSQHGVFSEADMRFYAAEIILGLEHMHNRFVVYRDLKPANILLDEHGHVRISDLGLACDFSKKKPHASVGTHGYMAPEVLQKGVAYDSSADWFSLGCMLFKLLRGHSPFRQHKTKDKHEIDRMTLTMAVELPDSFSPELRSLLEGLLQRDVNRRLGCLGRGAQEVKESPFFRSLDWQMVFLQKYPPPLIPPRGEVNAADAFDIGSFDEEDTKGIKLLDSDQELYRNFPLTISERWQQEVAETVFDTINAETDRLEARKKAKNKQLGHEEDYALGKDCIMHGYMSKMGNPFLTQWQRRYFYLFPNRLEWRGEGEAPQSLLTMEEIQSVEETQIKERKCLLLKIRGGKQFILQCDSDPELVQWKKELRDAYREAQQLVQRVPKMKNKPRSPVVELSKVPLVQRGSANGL
MEKK3 PB1 HTS: modulators (inhibitors or enhancers) of MEK5 binding to human MEKK3 PB1 domain; binding response (% of control), % at 10 µM; AID 1529; 290,000 tested, 1.4% active; bead-based flow cytometry, Alexa488-MEK5 binding to MEKK3; actives lie on both sides; 0 = blocked by unlabeled MEK5, 100 = vehicle;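 active means binding response more than 3 SD above or below the average of its plate-row segment, actives on both sides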;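 further: Alexa488 bead fluorescence after subtracting the streptavidin-only scavenger bead signal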
Of the large screens only hits and unclear results are named; the others gave an inactive call; ! = not confirmed by another sample; [ ] = dose if it differs, or a comment. Sampled rows, rich in hits. Any-hit rate of the full collection: about 2.5%.

Cc1ccc(NCCc2ccc(C)nc2)cc1	none
COC(=O)c1sc2cc([N+](=O)[O-])cc(SCC(C)C)c2c1N	MEKK2wt PB1 HTS 9.0
CCCN1C/C(=C/c2ccc3c(c2)OCO3)C(=O)/C(=C/c2ccc3c(c2)OCO3)C1	MEKK3 PB1 HTS 136
O=[N+]([O-])c1cc([N+](=O)[O-])c(Oc2c(F)cccc2F)cc1NN1CCCCC1	none
CC(C1CC2CCC1C2)N1CC(O)=C(c2nc3ccccc3[nH]2)C1=N (stereo not drawn)	none
CCn1c(C)c(C)c2cc(C(=O)NCCCN3CCCCCC3)ccc21	MEKK2wt PB1 HTS 136
Cc1cc(=O)oc2cc(OC(C)C(=O)Nc3nccs3)ccc12 (stereo not drawn)	none
COc1ccc(-c2cc(=O)oc3c(C)c(OCC(=O)NCCCn4ccnc4)ccc23)cc1	none
CC(Cc1cccnc1)NC(=O)CCc1nnc(-c2ccccc2)o1 (stereo not drawn)	none
COc1cccc(/C=N/NC(=O)c2c(C)nc3ccc(Cl)cn23)c1OC	none
CCc1c(C)nc(SCC(=O)N2CC(C)OC(C)C2)[nH]c1=O (stereo not drawn)	none (no result: MEKK2wt PB1 HTS, MEKK2mut PB1 HTS, MEKK3 PB1 HTS)
O=C(CSc1nc2c(cnn2-c2ccc(F)cc2)c(=O)[nH]1)N1CCCc2ccccc21	none
CCn1c(C)c(C)c2cc(C(=O)NCCCN3CCN(C)CC3)ccc21	none
CCOc1ccc(/C=C/C2=Cc3c(sc(NC(=O)CSc4n[nH]c(N)n4)c3C#N)C(C)(C)C2)cc1	MEKK2wt PB1 HTS 31
O=C(COC(=O)CCc1nc2ccccc2s1)Nc1nc(-c2ccccc2)cs1	none
O=C(N/N=C/c1cccs1)c1cccc(NC(=O)c2ccc(Cl)cc2)c1	MEKK3 PB1 HTS 132
Cc1cc2c(n1-c1ccc(C(=O)O)cc1)CCCCC2	GRK2 inh 68
CCN1CCN(CCCNC(=O)c2ccc3c(c2)NC(=O)/C(=C\c2cccc(C)c2)S3)CC1	MEKK2wt PB1 HTS 165
O=C(O)COc1ccccc1/C=N/NC(=O)Cc1ccccc1	MEKK2wt PB1 HTS -12
COc1cccc(/C(C)=N/NC(=O)c2ccc(N(C)C)cc2)c1	none (no result: MEKK2wt PB1 HTS, MEKK2mut PB1 HTS, MEKK3 PB1 HTS)
Cn1cnnc1SC(C(=O)Nc1cc(Cl)cc(Cl)c1)c1ccccc1 (stereo not drawn)	none
CC(C)=CCC/C(C)=C/CCC(C)NCCN1CCNCC1 (stereo not drawn)	MEKK2wt PB1 HTS 224, MEKK2mut PB1 HTS 48
COc1cccc2c1C(=O)c1c(O)c3c(c(O)c1C2=O)C[C@@](O)(C(=O)CO)C[C@@H]3O[C@H]1C[C@H](N)[C@H](O)[C@H](C)O1	MEKK2wt PB1 HTS 50![inhibitor], MEKK3 PB1 HTS 47![inhibitor]
O=S1(=O)N=C(Nc2ccc(N3CCOCC3)cc2)c2ccccc21	MEKK2wt PB1 HTS 37
CC[C@]12c3[nH]c4ccc(OC)cc4c3CCN1C(=O)C(CC(=O)NCC13CC4CC(CC(C4)C1)C3)C[C@@H]2C(=O)N1CCN(C(=O)c2ccco2)CC1 (stereo partly drawn)	GRK2 inh 43 (no result: MEKK2wt PB1 HTS, MEKK2mut PB1 HTS, MEKK3 PB1 HTS)
COc1ccc(CN(C)CC(O)COc2ccc(-c3ccccc3)cc2)cc1OC (stereo not drawn)	MEKK2wt PB1 HTS 136
O=C(Nc1cccc(-n2cccn2)c1)C1CCCN(Cc2cc3ccccc3[nH]2)C1 (stereo not drawn)	MEKK2wt PB1 HTS 139, MEKK2mut PB1 HTS 24 (no result: GRK2 inh)
CCCCCC#CCC#CCC#CCC#CCCCC(=O)O	GRK2 inh 50
Cc1cc(NC(=O)CSCC(=O)OC(C)C(=O)c2cc(C)c(C)cc2C)no1 (stereo not drawn)	none (no result: MEKK2wt PB1 HTS, MEKK2mut PB1 HTS, MEKK3 PB1 HTS)
CC(=O)c1ccc(N2CCN(C(=O)c3ccc(NC(=O)C4CCCO4)cc3)CC2)cc1 (stereo not drawn)	MEKK3 PB1 HTS 81[inhibitor]
Cc1cccc(-c2nc(CS(=O)CC(=O)N3CCN(C)CC3)c(C)o2)c1 (stereo not drawn)	none
CN1/C(=C\C=N\O)C(C)(C)c2ccccc21	none
CC(=O)Nc1nc2c(F)cccc2s1	none
CN1CCN(CCCOc2ccc(-c3ccccc3)cc2)CC1	none
C[C@H](NC(=O)c1nc[nH]c1C(=O)N[C@@H](Cc1ccccc1)C(=O)OCc1ccccc1)C(=O)OCc1ccccc1	none
COCCn1c(-c2ccc(OC)cc2)cnc1N	MEKK2wt PB1 HTS -6.0
C=CCc1cccc(CNc2c(C)n(C)n(-c3ccccc3)c2=O)c1O	none
S=c1[nH]nc(-c2ccc(Br)o2)n1Cc1ccccc1	none
Cn1c(=O)c(C(=O)NNC(=O)c2ccc(Br)cc2)c(O)c2ccccc21	GRK2 inh 47
O=C(Nc1ccc([N+](=O)[O-])cc1)c1cccc(S(=O)(=O)Nc2ccccn2)c1	none
CC1(C)N=C(N)N=C(N)N1c1ccc(OCCCOc2ccccc2)c(Cl)c1	MEKK2wt PB1 HTS 165, MEKK2mut PB1 HTS 46
O=S(=O)(Nc1ccc(Br)cc1)c1cccc(NC(=S)NCCN2CCOCC2)c1	none
O=Cc1c(C(=O)O)n(CC(=O)O)c2ccccc12	MEKK3 PB1 HTS 134
N/C(=N\NS(=O)(=O)c1ccc(Cl)cc1)c1ccccn1	GRK2 inh 41 (no result: MEKK2wt PB1 HTS, MEKK2mut PB1 HTS, MEKK3 PB1 HTS)
O=C(COC(=O)Cc1ccc(Cl)cc1)Nc1ccc(OC(F)F)cc1	GRK2 inh 44
COC(=O)c1cc(N2C(=O)C3C(C2=O)C2(C)C=CC3(C)O2)ccc1Cl (stereo not drawn)	none
O=C1Nc2cc(C(=O)NCCN3CCCCCC3)ccc2S/C1=C\c1ccccc1	MEKK2wt PB1 HTS 219, MEKK2mut PB1 HTS 43
CCN1/C(=C\C=C2\C(=O)N(c3ccccc3)C(=S)N2C)Sc2ccccc21	MEKK2wt PB1 HTS 44[inhibitor], MEKK3 PB1 HTS 75[inhibitor] (no result: GRK2 inh)
Cc1csc(=O)n1CC(=O)OCC(=O)Nc1cc(S(=O)(=O)N2CCOCC2)ccc1Cl	none (no result: MEKK2wt PB1 HTS, MEKK2mut PB1 HTS, MEKK3 PB1 HTS)
CCC(OC(=O)c1nsc(Cl)c1Cl)C(=O)NC(C)(C)C (stereo not drawn)	MEKK2wt PB1 HTS 12
CCCn1c(CN(C)Cc2ccccc2)nc2c1c(=O)n(C)c(=O)n2C	none
C(C#CCCCCCCCCC[n+]1ccccc1)#CCCCCCCCCC[n+]1ccccc1	MEKK2wt PB1 HTS 274, MEKK2mut PB1 HTS 56
S=C(Nc1cc(Cl)cc(Cl)c1)NC1CCN(Cc2ccccc2)CC1	MEKK2wt PB1 HTS 135
O=c1ccn(Cc2ccccc2)c(=O)n1Cc1ccccc1	none
COc1ccc(C(OCC(O)CN(C)C2CCCCC2)c2ccc(OC)cc2)cc1 (stereo not drawn)	MEKK2wt PB1 HTS 161
Cc1ccc(OCCn2c(Br)nc3c2c(=O)n(C)c(=O)n3C)cc1	none
COc1ccccc1N1CCN(C(=O)C2C3C=CC4(CN(Cc5ccccc5Cl)C(=O)C24)O3)CC1 (stereo not drawn)	MEKK3 PB1 HTS 82[inhibitor]
COc1ccc(OC)c(-n2c(-c3ccccc3)n[nH]c2=S)c1	none
Cc1ccc(C(=O)/C=C/Nc2cccc(O)c2)cc1	none
COc1cc(C(c2c(C(=O)O)[nH]c3ccccc23)c2c(C(=O)O)[nH]c3ccccc23)ccc1OCc1ccccc1	none
Cc1[nH]c2ccc(C(=O)NCCCN3CCCCCC3)cc2c1C	MEKK2wt PB1 HTS 173, MEKK2mut PB1 HTS 27
CCC(=O)c1cc2c(C)cc(=O)oc2c(C)c1OC(C)=O	GRK2 inh 83
CC(=O)N1CCN(c2ccc(NC(=O)c3cccc(OCc4ccccc4)c3)cc2)CC1	none
COc1ccc(-c2nc3n(c2C)Cc2ccccc2-3)cc1	none
CCOc1ccc(CN(C)CC(O)COC(c2ccc(OC)cc2)c2ccc(OC)cc2)cc1 (stereo not drawn)	MEKK2wt PB1 HTS 180, MEKK2mut PB1 HTS 35
COc1ccc(NC(=O)C2CCCN(S(=O)(=O)c3cccc4nonc34)C2)cc1OC (stereo not drawn)	none
CCCCc1ccc(/C=C(\C#N)C(N)=S)s1	MEKK2wt PB1 HTS 5.0 (no result: GRK2 inh)
N#C/C(=C/c1ccc(N2CCCCC2)cc1)c1cccc(F)c1	none
COc1ccc(-c2cc(C)no2)cc1S(=O)(=O)NCC1CCN(Cc2cc(C)ccc2C)CC1	MEKK2wt PB1 HTS 143
CN(C)S(=O)(=O)c1ccc(C(=O)OCC(=O)Nc2sc3c(c2C#N)CCCCC3)cc1	none
FC(F)(F)c1cnc(Oc2ccccc2-c2nnco2)c(Cl)c1	GRK2 inh 58
COC(=O)CCC(=O)OC1(C)C(=O)C=C2C=C(C3CC3)N(CCc3ccccn3)C=C2C1=O (stereo not drawn)	none
